Several values for one entry are separate records, joined by “and”; a condition that tells them apart may be missing. Equal values may be shown once. Results filed as inconclusive are left out. A call without a number means that no potency is given here. Some compounds were tested as several samples or in several runs, with calls that do not always agree. Activity calls are given as the source filed them. Calls follow the shape of the dose curve; as a rule, active = well fitted inhibition curve with a large enough effect in the repeat runs; inconclusive = weak or mixed curves, or effect the other way; inactive = no such curve, though single readings can be large or run the other way.
Potency is read from the fitted curve at half-maximal effect.

The assay has as its target Nuclear receptor ROR-gamma (Homo sapiens) (UniProt P51449). As to the kind of experiment: qHTS assay to identify small molecule antagonists of the retinoid-related orphan receptor gamma (ROR-gamma) signaling pathway (AID 1159521; also: nearly all actives have a fitted effect of over 50% in size; as to activity change, negative = inhibition: top concentration of the series differs between compounds). Conditions: Tet-on RORgamma CHO cells, RORE-luciferase, 16 h; series mostly up to 92.4 µM; activity change, negative = inhibition: at the top concentration. The source says:
U.S. Tox21 Program National Center for Advancing Translational Sciences [NCATS] NIH Chemical Genomics Center [NCGC] U.S. Environmental Protection Agency [EPA] National Institutes of Environmental Health Sciences [NIEHS] National Toxicology Program [NTP] U.S. Food and Drug Administration [FDA] Tox21 Assay Overview: Nuclear steroid hormone receptors are involved in many biological processes including inflammatory responses, cell proliferation, and apoptosis. Environmental factors or compounds disrupting these nuclear receptor pathways and gene expression may promote susceptibility to immunotoxicants and autoimmune diseases. One important group of these expression factors are the retinoid-related orphan receptors. To assess compounds that may interfere with the retinoid-related orphan receptor gamma (ROR-gamma) transcription factor, a cell-based luciferase assay was used. The CHO cell-based assay utilizes a TET-inducible ROR expression factor and ROR response element-LUC reporter gene. Reporter gene activity was induced using Doxycycline Hyclate and measured after 16 hr incubation. Tet-on ROR gamma CHO cells were used to screen against the Tox21 10K compound library for ROR gamma antagonists by quantification of decreased reporter gene activity in terms of decreased luminescence.
Tox21 Assay Protocol Summary: Tet-on ROR gamma CHO cells were dispensed at 1,000 cells in 4 uL of culture medium per well into white wall/solid bottom 1536-well plates using a Multidrop Combi (Thermo Scientific, Waltham, MA) dispenser. Following incubation at 37 C and 5% CO2 for 4 hr, 23 nL of compounds dissolved in DMSO, positive controls or DMSO only were transferred by a Pintool station (Kalypsys, San Diego, CA) and after 2 hr incubation at 37 C, one ul of 1 uM (final concentration) of Doxycycline Hyclate was added to all the wells by using a Flying Reagent Dispenser (FRD) (Aurora Discovery, San Diego, CA). After 16 hr incubation at 37 C and 5% CO2, 5 uL of ONE-Glo reagent (Promega Corporation, Madison, WI) was added to each assay plate using FRD. After 30 min incubation at room temperature, luminescence was quantified on a ViewLux plate reader (Perkin Elmer, Waltham, MA).
For orientation: Quantitative high-throughput screening tests each substance at several concentrations.
In the case of `C=CCOC(=O)C(=C)C`, the Potency result was “inactive”.

Regarding `IC(I)I`, the “activity change, negative = inhibition” value was -23.4% (inactive).

Take `CC1=CC(C)(C)Nc2ccccc21`: the “activity change, negative = inhibition” value is -12% (inactive).

In the case of `CC(=O)Oc1c(C)c(C)c2c(c1C)CC[C@@](C)(CCC[C@H](C)CCC[C@H](C)CCCC(C)C)O2`, the Potency entry is “inactive”.

Consider `Cc1ccc(C(C)(C)C)cc1`, for which the Potency result is “inactive”.

Consider `NCCS(=O)(=O)O`, for which the Potency entry was “inactive”.

On to `CN(C)/N=N/c1nc[nH]c1C(N)=O`, for which the Potency result was “inactive”.

Consider `CC1(C)NC(=O)N(c2ccc([N+](=O)[O-])c(C(F)(F)F)c2)C1=O`, for which the Potency is 17.2 µM (active) and 18.8 µM (active).

On to `CCCCCCCCCCCCO`, for which the Potency result was “inactive”.

Take `Cc1ccc(C(C)(C)C)c(O)c1`: the Potency result was “inactive”.

Consider `CC1(C)OC(=O)NC1=O`, for which the “activity change, negative = inhibition” value is -0.777% [at 42.5 µM] (inactive).

`c1ccc2ncccc2c1`: the Potency entry is “inactive”.

Regarding `O=S1(=O)CCCO1`, the Potency result was “inactive”.

On to `CCOC(=O)C(C)Oc1ccc(Oc2cnc3cc(Cl)ccc3n2)cc1` (stereo not given), for which the Potency entry is “inactive”.

As for `O=C(O)CCCC(=O)O`, the “activity change, negative = inhibition” value was -1.31% (inactive).

With `CC(C)(Oc1ccc(Cl)cc1)C(=O)O`, the Potency entry is “inactive”.

As for `CC1(C)C(C=C(Cl)Cl)C1C(=O)OCc1cccc(Oc2ccccc2)c1` (stereo not given), the Potency was 54.1 µM (active) and inactive.

In the case of `COc1ccc2nc(N)sc2c1`, the Potency entry is “inactive”.

On to `C[C@]12C=CC(=O)C=C1CC[C@H]1[C@@H]3C[C@@H](O)[C@](O)(C(=O)CO)[C@@]3(C)C[C@H](O)[C@@]12F`, for which the Potency result is “inactive”.

Turning to `O=C1OC2(c3ccccc31)c1cc(I)c(O)c(I)c1Oc1c2cc(I)c(O)c1I`, the Potency was 48.7 µM (active) and inactive.

As for `CC(=O)Oc1ccc(C(c2ccc(OC(C)=O)cc2)c2ccccn2)cc1`, the Potency result is “inactive”.

As to `CN(Cc1cnc2nc(N)nc(N)c2n1)c1ccc(C(=O)N[C@@H](CCC(=O)O)C(=O)O)cc1`, the Potency result was “inactive”.

On to `CC(=O)[C@H]1CC[C@H]2[C@@H]3CC=C4C[C@@H](O)CC[C@]4(C)[C@H]3CC[C@]12C`, for which the Potency is 13.7 µM (active).

`C[N+](C)(C)CCO`: the “activity change, negative = inhibition” value was -1.13% (inactive).

Turning to `C/C=C/C(=O)N(CC)c1ccccc1C`, the Potency entry is “inactive”.

Regarding `CN1CCOCC1`, the Potency result was “inactive”.

`CC(C)=CCO`: the Potency result was “inactive”.

As to `Cc1ccc(N)c([N+](=O)[O-])c1`, the “activity change, negative = inhibition” value is 15.9% (inactive).

On to `O=C(O)COCCN1CCN(C(c2ccccc2)c2ccc(Cl)cc2)CC1` (stereo not given), for which the Potency result was “inactive”.

On to `CC(=O)O[C@]1(C(C)=O)CC[C@H]2[C@@H]3C=C(C)C4=CC(=O)CC[C@]4(C)[C@H]3CC[C@@]21C`, for which the Potency is 21.7 µM (active).

`CC(=O)Nc1ccc2c(c1)Cc1cc(NC(C)=O)ccc1-2`: the Potency entry was “inactive”.

Consider `CCC(Cc1c(I)cc(I)c(N)c1I)C(=O)O` (stereo not given), for which the “activity change, negative = inhibition” value is -21% (inactive).

For the molecule `COc1cc([C@H]2Oc3cc([C@H]4Oc5cc(O)cc(O)c5C(=O)[C@@H]4O)ccc3O[C@@H]2CO)ccc1O`, the “activity change, negative = inhibition” value was -25.7% [at 42.5 µM] (inactive).

As for `C=C[C@@]1(C)CC(=O)[C@]2(O)[C@@]3(C)[C@@H](O)CCC(C)(C)[C@@H]3[C@H](O)[C@H](OC(C)=O)[C@@]2(C)O1`, the Potency was 54.5 µM (active).

Turning to `CCC(=O)O[C@H]1[C@H](O[C@@H]2[C@@H](C)[C@H](O[C@H]3C[C@@](C)(OC)[C@@H](O)[C@H](C)O3)[C@@H](C)C(=O)O[C@H](CC)[C@@](C)(O)[C@H](O)[C@@H](C)C(=O)[C@H](C)C[C@@]2(C)O)O[C@H](C)C[C@@H]1N(C)C`, the Potency entry was “inactive”.

As to `Clc1ccc(Sc2cc(Cl)c(Cl)cc2Cl)cc1`, the Potency entry was “inactive”.

On to `Nc1ccc2c(O)cc(S(=O)(=O)O)cc2c1`, for which the Potency is 9.7 µM (active) and 5.45 µM (active).

As to `O=Cc1ccccc1C=O`, the Potency was 17.2 µM (active) and inactive.

For the molecule `O=C(O)CCCCCCCCCCCC(=O)O`, the Potency is 53.6 µM (active) and inactive.

As to `Cc1ccc(S(=O)(=O)NCl)cc1`, the “activity change, negative = inhibition” value is -3.32% (inactive).

For the origin of these results see PubChem BioAssay (Tox21).
